# Test results: PubChem BioAssay (EPA / NIEHS)
# Several values for one entry are separate records, joined by “and”; a condition that tells them apart may be missing. Identical values can stand only once. Results filed as inconclusive are left out. Some compounds were tested as several samples or in several runs, with calls that do not always agree. Activity calls are given as the source filed them. How the source made its calls, unless noted: active means hit-call score of the fitted dose curve at least 0.9, where 1 is the maximum; inconclusive means response in the unintended direction; inactive means score below 0.9.
# Assays:
# [1] = molecular target: human RAR-related Orphan Receptor beta (RORb), RORB (gene 6096) (UniProt Q92753); assay: ATG_RORb_TRANS: Attagene TRANS-FACTORIAL HepG2 Assay for human RAR-related Orphan Receptor beta (RORb) (AID 2283010)
# Chain of human RAR-related Orphan Receptor beta (RORb), RORB (gene 6096) (Q92753 whole entry, looked up, the tested form may be a part): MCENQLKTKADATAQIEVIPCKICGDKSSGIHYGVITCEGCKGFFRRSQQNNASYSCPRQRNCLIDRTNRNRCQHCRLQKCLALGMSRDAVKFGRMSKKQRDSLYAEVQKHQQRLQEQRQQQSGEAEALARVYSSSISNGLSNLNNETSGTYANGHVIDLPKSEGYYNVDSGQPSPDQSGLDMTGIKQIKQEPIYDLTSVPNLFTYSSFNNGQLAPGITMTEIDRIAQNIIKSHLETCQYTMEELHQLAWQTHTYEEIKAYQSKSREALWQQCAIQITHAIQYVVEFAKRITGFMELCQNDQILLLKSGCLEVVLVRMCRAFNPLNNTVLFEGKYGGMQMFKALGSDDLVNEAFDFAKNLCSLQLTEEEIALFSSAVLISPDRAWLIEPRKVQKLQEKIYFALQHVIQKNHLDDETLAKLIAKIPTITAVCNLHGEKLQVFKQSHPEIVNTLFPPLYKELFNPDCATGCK
# Procedure, shortened: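 HepG2, transient MRTU transfection (GAL4-UAS reporters, exogenous NR-Gal4 chimeras); 24 h compound exposure; total RNA → RT-PCR → 6-FAM primer extension → HpaI digest → CE fluorescence. Positive direction vs DMSO baseline.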
# [2] = molecular target: Retinoic acid receptor RXR-alpha (Homo sapiens) (UniProt P19793); assay: ATG_RXRa_TRANS: Attagene TRANS-FACTORIAL HepG2 Assay for human Retinoid X Receptor alpha (RXRa) (AID 2283012)
# Chain of Retinoic acid receptor RXR-alpha (Homo sapiens) (P19793 whole entry, looked up, the tested form may be a part): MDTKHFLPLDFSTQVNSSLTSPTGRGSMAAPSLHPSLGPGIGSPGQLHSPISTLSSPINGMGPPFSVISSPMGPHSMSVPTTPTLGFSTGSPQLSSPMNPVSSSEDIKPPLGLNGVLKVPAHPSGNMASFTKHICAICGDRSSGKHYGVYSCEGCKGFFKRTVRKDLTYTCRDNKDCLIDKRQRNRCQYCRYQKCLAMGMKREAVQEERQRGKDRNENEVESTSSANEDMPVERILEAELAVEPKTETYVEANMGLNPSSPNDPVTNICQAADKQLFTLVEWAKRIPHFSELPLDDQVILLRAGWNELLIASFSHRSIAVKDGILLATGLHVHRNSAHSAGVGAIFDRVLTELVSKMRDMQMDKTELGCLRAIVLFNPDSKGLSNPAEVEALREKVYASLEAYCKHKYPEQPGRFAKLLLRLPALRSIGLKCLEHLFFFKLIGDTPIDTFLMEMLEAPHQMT
# Procedure, shortened: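 Read-out: fluorescent reporter-transcript fragments quantified by capillary electrophoresis after RT-PCR. Transiently transfected HepG2 cells carrying GAL4-UAS reporters and NR-GAL4 chimeras were exposed to chemical for 24 h; activity scored as increase over DMSO.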
# [3] = molecular target: human Thyroid Receptor alpha (THRa1), THRA (gene 7067) (UniProt P10827); assay: ATG_THRa1_TRANS: Attagene TRANS-FACTORIAL HepG2 Assay for human Thyroid Receptor alpha (THRa1) (AID 2283014)
# Chain of human Thyroid Receptor alpha (THRa1), THRA (gene 7067) (P10827 whole entry, looked up, the tested form may be a part): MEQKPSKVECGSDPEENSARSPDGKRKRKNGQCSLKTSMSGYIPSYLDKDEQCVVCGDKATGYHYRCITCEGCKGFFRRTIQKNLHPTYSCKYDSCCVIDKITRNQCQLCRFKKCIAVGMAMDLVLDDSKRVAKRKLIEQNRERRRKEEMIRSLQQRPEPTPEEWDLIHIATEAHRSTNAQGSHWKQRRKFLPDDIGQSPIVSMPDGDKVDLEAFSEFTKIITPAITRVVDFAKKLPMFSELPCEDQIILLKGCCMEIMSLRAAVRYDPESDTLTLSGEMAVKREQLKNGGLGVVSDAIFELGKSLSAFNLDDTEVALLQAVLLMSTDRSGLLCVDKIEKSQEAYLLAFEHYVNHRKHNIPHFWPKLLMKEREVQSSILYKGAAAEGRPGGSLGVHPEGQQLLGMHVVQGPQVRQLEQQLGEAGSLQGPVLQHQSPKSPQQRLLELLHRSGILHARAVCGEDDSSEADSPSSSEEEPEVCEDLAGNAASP
# Procedure, shortened: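 Transcripts from GAL4-UAS-driven reporters, measured after 24 h compound exposure by RT-PCR plus capillary electrophoresis of 6-FAM-labeled fragments, were fitted for gain of signal relative to DMSO. Cells: transiently transfected HepG2 expressing NR-Gal4 chimeras.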
# [4] = read-out: Interleukin-1 alpha (IL1a), IL1A (gene 3552); assay: BSK_BE3C_IL1a: BioMAP Diversity Plus: BE3C Assay for Interleukin-1 alpha (IL1a) Biomarker Activity (AID 2283016; active means hit-call score of the fitted dose curve at least 0.9, where 1 is the maximum; inactive means score below 0.9); settings: primary human bronchial epithelial cells; actives raise or lower the signal
# Procedure, shortened: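 ELISA read-out of IL-1a from human lung bronchial epithelial primary cells, 24 h post-dose. Gain or loss of signal fitted relative to DMSO negative control.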
# [5] = read-out: Monocyte Chemoattractant Protein-1 (MCP1), CCL2 (gene 6347); assay: BSK_3C_MCP1: BioMAP Diversity Plus: 3C Assay for Monocyte Chemoattractant Protein-1 (MCP1) Biomarker Activity (AID 2283017; active means hit-call score of the fitted dose curve at least 0.9, where 1 is the maximum; inactive means score below 0.9); settings: primary human endothelial cells (HUVEC); actives raise or lower the signal
# Procedure, shortened: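 MCP-1 was measured by ELISA 24 h after dosing in primary HUVEC 3C cultures and fitted in both directions relative to DMSO; cytotoxicity was checked by SRB total-protein staining in parallel wells.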
# [6] = read-out: Monocyte Chemoattractant Protein-1 (MCP1), CCL2 (gene 6347); assay: BSK_4H_MCP1: BioMAP Diversity Plus: 4H Assay for Monocyte Chemoattractant Protein-1 (MCP1) Biomarker Activity (AID 2283018; active means hit-call score of the fitted dose curve at least 0.9, where 1 is the maximum; inactive means score below 0.9); settings: primary human endothelial cells (HUVEC); actives raise or lower the signal
# Procedure, shortened: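 HUVEC primary cells, 24 h post-dose, MCP-1 by ELISA. Gain or loss of signal fitted bidirectionally vs DMSO baseline. Cytotoxicity: SRB stain (0.1% after 10% TCA fixation), read 560 nm, parallel cultures.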
# [7] = read-out: Human Leukocyte Antigen - DR isotype (HLADR), HLA-DRA (gene 3122); assay: BSK_3C_HLADR: BioMAP Diversity Plus: 3C Assay for Human Leukocyte Antigen - DR isotype (HLADR) Biomarker Activity (AID 2283019; active means hit-call score of the fitted dose curve at least 0.9, where 1 is the maximum; inactive means score below 0.9;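 on outcome: ELISA of cell-surface HLA-DR on HUVEC 24 h after dosing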); settings: primary human endothelial cells (HUVEC); actives raise or lower the signal
# Procedure, shortened: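 Bidirectional fitting against DMSO was applied to the HLA-DR ELISA signal from human umbilical vein endothelial cells, 24 h post-dose. Cytotoxicity came from parallel SRB total-protein staining; 3C proliferation was counted by SRB at 48 h.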
# [8] = molecular target: human Retinoid X Receptor beta (RXRb), RXRB (gene 6257) (UniProt P28702); assay: ATG_RXRb_TRANS: Attagene TRANS-FACTORIAL HepG2 Assay for human Retinoid X Receptor beta (RXRb) (AID 2283013)
# Chain of human Retinoid X Receptor beta (RXRb), RXRB (gene 6257) (P28702 whole entry, looked up, the tested form may be a part): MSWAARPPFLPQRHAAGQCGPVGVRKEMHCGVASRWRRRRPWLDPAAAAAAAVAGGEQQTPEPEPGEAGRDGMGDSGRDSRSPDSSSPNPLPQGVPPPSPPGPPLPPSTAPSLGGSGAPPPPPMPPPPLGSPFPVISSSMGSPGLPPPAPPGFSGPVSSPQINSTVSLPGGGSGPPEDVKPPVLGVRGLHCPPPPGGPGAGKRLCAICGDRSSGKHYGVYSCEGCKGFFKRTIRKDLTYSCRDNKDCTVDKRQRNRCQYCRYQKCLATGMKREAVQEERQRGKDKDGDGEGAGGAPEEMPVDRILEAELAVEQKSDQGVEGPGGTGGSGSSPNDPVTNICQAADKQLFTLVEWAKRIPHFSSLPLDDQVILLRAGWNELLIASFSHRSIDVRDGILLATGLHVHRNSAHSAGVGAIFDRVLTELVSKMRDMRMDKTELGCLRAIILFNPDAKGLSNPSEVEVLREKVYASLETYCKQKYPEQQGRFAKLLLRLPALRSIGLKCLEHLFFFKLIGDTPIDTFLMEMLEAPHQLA
# Procedure, shortened: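 Read-out: reporter mRNA induction via RT-PCR plus capillary electrophoresis fluorescence, analysed as signal increase relative to DMSO. Cells were human HepG2, transiently transfected with GAL4-UAS reporter constructs and chimeric receptor-Gal4 fusions, dosed for 24 h.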
# [9] = molecular target: human RAR-related Orphan Receptor gamma (RORg), RORC (gene 6097) (UniProt P51449); assay: ATG_RORg_TRANS: Attagene TRANS-FACTORIAL HepG2 Assay for human RAR-related Orphan Receptor gamma (RORg) (AID 2283011)
# Chain of human RAR-related Orphan Receptor gamma (RORg), RORC (gene 6097) (P51449 whole entry, looked up, the tested form may be a part): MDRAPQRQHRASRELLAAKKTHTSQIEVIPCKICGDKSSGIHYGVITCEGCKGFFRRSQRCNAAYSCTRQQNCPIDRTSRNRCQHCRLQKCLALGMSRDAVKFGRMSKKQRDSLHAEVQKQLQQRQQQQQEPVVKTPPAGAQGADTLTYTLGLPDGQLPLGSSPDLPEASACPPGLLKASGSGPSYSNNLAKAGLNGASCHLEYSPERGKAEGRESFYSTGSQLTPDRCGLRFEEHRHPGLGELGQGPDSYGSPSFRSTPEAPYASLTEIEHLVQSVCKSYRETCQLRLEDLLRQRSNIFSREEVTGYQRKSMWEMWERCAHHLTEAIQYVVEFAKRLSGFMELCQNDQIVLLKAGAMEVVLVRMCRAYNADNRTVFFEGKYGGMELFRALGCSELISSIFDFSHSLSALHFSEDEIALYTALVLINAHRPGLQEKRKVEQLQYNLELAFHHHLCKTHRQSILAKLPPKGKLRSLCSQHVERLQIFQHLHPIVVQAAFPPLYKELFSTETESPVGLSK
# Procedure, shortened: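 Reporter transcripts from a transfected RORg-GAL4 chimera in HepG2 cells were quantified 24 h after dosing by RT-PCR, 6-FAM labelling, HpaI digestion and capillary electrophoresis; increases over DMSO baseline were fitted.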
# [10] = read-out: E-selectin (Homo sapiens) (UniProt P16581); assay: BSK_3C_Eselectin: BioMAP Diversity Plus: 3C Assay for Eselectin Biomarker Activity (AID 2283015; active means hit-call score of the fitted dose curve at least 0.9, where 1 is the maximum; inactive means score below 0.9;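 on outcome: cell surface E-selectin protein quantified by ELISA 24 h after dosing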); settings: primary human endothelial cells (HUVEC); actives raise or lower the signal
# Procedure, shortened: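 E-selectin ELISA readout, fitted bidirectionally relative to DMSO, taken 24 h post-dosing in HUVEC cultures of the 3C system. Overt cytotoxicity tracked with sulforhodamine B staining of parallel wells.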
# Chain of E-selectin (Homo sapiens) (P16581 whole entry, looked up): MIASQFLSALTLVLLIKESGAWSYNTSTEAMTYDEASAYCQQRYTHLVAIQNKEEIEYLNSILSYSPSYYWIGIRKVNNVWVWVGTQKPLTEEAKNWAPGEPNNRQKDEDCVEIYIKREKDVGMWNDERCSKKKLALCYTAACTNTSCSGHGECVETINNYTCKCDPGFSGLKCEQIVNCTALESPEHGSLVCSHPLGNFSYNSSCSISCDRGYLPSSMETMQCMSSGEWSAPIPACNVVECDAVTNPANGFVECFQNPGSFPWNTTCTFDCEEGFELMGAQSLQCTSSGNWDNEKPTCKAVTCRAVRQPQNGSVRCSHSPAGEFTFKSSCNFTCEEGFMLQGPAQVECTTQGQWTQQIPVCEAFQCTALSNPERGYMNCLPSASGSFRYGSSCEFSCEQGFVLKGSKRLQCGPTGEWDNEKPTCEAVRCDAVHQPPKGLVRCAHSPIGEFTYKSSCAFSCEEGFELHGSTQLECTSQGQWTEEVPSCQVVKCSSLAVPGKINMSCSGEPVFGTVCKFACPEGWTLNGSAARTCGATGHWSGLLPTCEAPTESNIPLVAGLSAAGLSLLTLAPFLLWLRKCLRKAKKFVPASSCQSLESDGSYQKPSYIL
structure (smiles),measurement,setting,value
O=c1ssc(Cl)c1Cl,outcome,[1],inactive
same,outcome,[2],inactive
same,outcome,[3],inactive
same,AC50,[4],12.2 µM (active)
same,AC50,[5],8.43 µM (active)
same,AC50,[6],3.92 µM (active)
same,AC50,[7],3.59 µM (active)
CC(O)C(F)(F)C(F)(F)F (stereo not drawn),outcome,[1],inactive
same,outcome,[2],inactive
same,outcome,[8],inactive
same,outcome,[4],inactive
same,outcome,[5],inactive
same,outcome,[6],inactive
same,outcome,[7],inactive
Nc1ccc(Sc2ccc(N)cc2)cc1,outcome,[1],inactive
same,outcome,[9],inactive
same,outcome,[2],inactive
same,outcome,[8],inactive
CSC(C)(C)C=NO,outcome,[1],inactive
same,outcome,[2],inactive
same,outcome,[8],inactive
same,outcome,[10],inactive
same,outcome,[4],inactive
same,outcome,[5],inactive
same,outcome,[6],inactive
same,outcome,[7],inactive
C/C(=N\NC(=O)Nc1cc(F)cc(F)c1)c1ncccc1C(=O)O,outcome,[1],inactive
same,outcome,[2],inactive
same,outcome,[8],inactive
same,outcome,[3],inactive
CN(C)C(=O)Cl,outcome,[1],inactive
same,outcome,[8],inactive
same,outcome,[3],inactive
same,outcome,[4],inactive
same,outcome,[5],inactive
same,outcome,[6],inactive
same,outcome,[7],inactive
CCCCCCCc1ccc(O)cc1,outcome,[1],inactive
same,outcome,[9],inactive
same,outcome,[2],inactive
same,AC50,[8],11.1 µM (active) and 48.7 µM (active)
same,outcome,[8],inactive
same,outcome,[3],inactive
same,AC50,[10],35.2 µM (active)
same,AC50,[4],35.7 µM (active)
same,AC50,[5],37.6 µM (active)
same,AC50,[6],29.1 µM (active)
same,AC50,[7],25.3 µM (active)
CCN(CC)C1CCCCC1,outcome,[9],inactive
CCC(C)(C)c1ccc(O)cc1,outcome,[1],inactive
same,outcome,[2],inactive
same,AC50,[8],9.83 µM (active)
same,outcome,[10],inactive
same,outcome,[4],inactive
same,outcome,[5],inactive
same,outcome,[6],inactive
same,outcome,[7],inactive
N#Cc1ccc(O)cc1,outcome,[1],inactive
same,outcome,[9],inactive
same,outcome,[2],inactive
same,outcome,[8],inactive
same,outcome,[3],inactive
CO/N=C(/C(=O)OC)c1ccccc1COc1ccccc1C,outcome,[1],inactive
same,outcome,[2],inactive
same,outcome,[8],inactive
same,outcome,[3],inactive
ClC(Cl)=C(c1ccc(Cl)cc1)c1ccccc1Cl,outcome,[1],inactive
same,outcome,[2],inactive
same,AC50,[8],27.7 µM (active)
same,AC50,[10],20 µM (active)
same,AC50,[4],14.2 µM (active)
same,AC50,[5],12.1 µM (active)
same,AC50,[6],5.93 µM (active)
same,AC50,[7],10.4 µM (active)
Cn1[nH]nnc1=S,outcome,[1],inactive
same,outcome,[2],inactive
CC(C)(C)c1ccc(O)cc1,outcome,[1],inactive
same,outcome,[2],inactive
same,AC50,[8],69.3 µM (active)
same,outcome,[4],inactive
same,outcome,[5],inactive
same,outcome,[6],inactive
same,outcome,[7],inactive
